# Screens (PubChem BioAssay)
# MEKK3 PB1 HTS: modulators (inhibitors or enhancers) of MEK5 binding to human MEKK3 PB1 domain; Q99759; bead-based flow cytometry, Alexa488-MEK5 binding to MEKK3; actives lie on both sides; 0 = blocked by unlabeled MEK5, 100 = vehicle; binding response (% of control), % at 10 µM; actives 1.4% (n = 290,000);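 active = binding response more than 3 SD above or below the average of its plate-row segment, actives on both sides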;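 also: Alexa488 bead fluorescence after subtracting the streptavidin-only scavenger bead signal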
# CRFR2-BP antag: blocks CRF-induced signaling of the CRF-BP/CRF-R2 complex; actives 0.59% (n = 350,000); HEK293 CRF-R2/CRF-BP, CRF-induced calcium fluorescence; inhibition, % at 11.8 µM; AID 588475;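 active = inhibition of the ligand-induced calcium signal above about 50% at the single tested concentration, limit read from the data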
# ABCB6 inh MLPCN: blocks the human ABCB6 transporter | Q9NP58 | K562-ABCB6 porphyrin accumulation, flow cytometry, 1 h; hits give low values | fluorescence ratio to DMSO, % at 10 µM | actives 0.19% (n = 360,000);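 active = fluorescence ratio to DMSO below 75%, the collection mean minus 3 SD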;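 also: signal is porphyrin accumulated inside mitochondria; 100% equals median channel fluorescence of DMSO control wells; lower ratio means ABCB6 inhibition with less porphyrin fluorescence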
# Target sequence (Q9NP58 whole entry, looked up): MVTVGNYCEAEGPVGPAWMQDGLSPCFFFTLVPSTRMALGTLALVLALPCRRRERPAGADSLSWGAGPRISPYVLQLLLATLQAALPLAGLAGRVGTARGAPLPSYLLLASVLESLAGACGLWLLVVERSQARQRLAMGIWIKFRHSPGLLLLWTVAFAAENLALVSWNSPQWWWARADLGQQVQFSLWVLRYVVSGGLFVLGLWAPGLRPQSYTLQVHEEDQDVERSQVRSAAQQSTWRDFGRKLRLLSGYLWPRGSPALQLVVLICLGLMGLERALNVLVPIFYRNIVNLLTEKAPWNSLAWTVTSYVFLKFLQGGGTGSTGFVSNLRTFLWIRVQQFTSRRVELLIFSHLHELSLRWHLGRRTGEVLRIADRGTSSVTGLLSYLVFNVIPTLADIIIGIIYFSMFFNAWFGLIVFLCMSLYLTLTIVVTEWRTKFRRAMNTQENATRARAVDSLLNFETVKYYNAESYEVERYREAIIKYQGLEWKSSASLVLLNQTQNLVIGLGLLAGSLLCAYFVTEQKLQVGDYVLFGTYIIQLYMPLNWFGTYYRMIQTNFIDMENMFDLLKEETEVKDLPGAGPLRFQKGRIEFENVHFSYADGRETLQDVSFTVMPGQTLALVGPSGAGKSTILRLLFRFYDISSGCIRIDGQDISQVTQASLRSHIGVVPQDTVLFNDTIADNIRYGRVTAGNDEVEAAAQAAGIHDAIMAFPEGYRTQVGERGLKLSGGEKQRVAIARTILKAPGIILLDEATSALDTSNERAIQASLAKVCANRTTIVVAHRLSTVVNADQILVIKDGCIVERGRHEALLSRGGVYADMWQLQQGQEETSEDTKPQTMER
# MEKK2wt PB1 HTS: raises or lowers MEK5 binding to wildtype human MEKK2 PB1 domain; Q9Y2U5; bead flow cytometry, Alexa488-MEK5 binding to MEKK2 WT; actives lie on both sides; binding response (% of control), % at 10 µM; actives 1.1% (n = 290,000); AID 1531; in the data active = binding response below about 67% or above about 130%
# MEKK2mut PB1 HTS: signal of MEK5 binding to mutant human MEKK2 PB1 domain; bead flow cytometry, Alexa488-MEK5 binding to MEKK2 mutant; percent response, % at 10 µM; actives 0.35% (n = 290,000); in the data active = percent response above about 24%, passing the limit was not always enough
# CRFBP-R2 agonist: agonists of human CRF-binding protein/CRF-R2 receptor complex; HEK293 CRF-R2/CRF-BP, calcium dye fluorescence (FLIPR); percent of saturating CRF peptide response; activation, % at 13.2 µM; actives 0.46% (n = 350,000);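 active = activation of at least 50%, plus an integration ratio under a set limit after plate pattern correction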;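 also: plate controls were neutral control wells without compound for no effect and CRF at EC100 for full effect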
# * marks the source's active call; other numbers are inactive results; i = inactive; · = not tested or not shown; [ ] = dose if it differs, or a comment. Sampled rows, rich in hits. Any-hit rate of the full collection: about 2.9%.
SMILES,MEKK3 PB1 HTS,CRFR2-BP antag,ABCB6 inh MLPCN,MEKK2wt PB1 HTS,MEKK2mut PB1 HTS,CRFBP-R2 agonist
COc1ccc(OCC(=O)Nc2ccccc2Cl)cc1,100,-1,96,88,-13,1
CC1(C)CC2CC(C)(CN2/C=C2/CCCCC2=O)C1 (stereo not drawn),101,115*,97,98,-4,-1
COc1cccc(NC(=O)C2CCCN(S(=O)(=O)c3ccc(-n4cnnn4)cc3)C2)c1 (stereo not drawn),89,86*,90,91,-6,0
Cc1cc(C)c(NC(=O)C2CCCO2)c(C)c1 (stereo not drawn),·,14,104,·,·,-1
CCc1ccc(NC(=O)[C@H](Cc2ccccc2)NC(=O)C2CCN(C(=O)[C@@H](N)CC(C)C)CC2)cc1,104,-28,96,116,7,7
COc1ccc2sc(N(CCCN(C)C)C(=O)c3ccc(S(=O)(=O)N(C)Cc4ccccc4)cc3)nc2c1,·,-26,99,·,·,1
O=[N+]([O-])c1ccc(-c2ccc(/C=N/Nc3nc(N4CCCC4)nc(N4CCCC4)n3)o2)cc1,101,-113,425,85,11,129*
Cc1ccccc1-c1cc2nc(-c3ccc([N+](=O)[O-])cc3)cc(=O)n2[nH]1,89,71*,98,95,0,-3
CN1CCS/C1=C/C=C1\SC(=S)N(CC(=O)O)C1=O,68,-115,112,67,-15,149*
COc1ccc2[nH]c(C(=O)NCCCN3CCCC3=O)c(C)c2c1,96,-1,94,97,-8,1
S=C(NCc1ccco1)N1CCN(c2ccc(Cl)cc2)CC1,98,-4,99,100,1,0
O=S1(=O)CC(N2CC=CC2)CN1Cc1cn(Cc2ccc(F)cc2)nn1 (stereo not drawn),·,·,93,·,·,·
N#C/C(=C\N1CCOCC1)c1ccccc1,83,15,97,85,-10,0
C=CCn1cc(/C=C/c2cc[n+](C)cc2)c2ccccc21,99,-45,766,108,0,77*
COc1ccc(S(=O)(=O)N2CCCCCC2)cc1C(=O)NCCc1ccccc1,·,112*,96,·,·,8
CCN1CCSc2ccc(C(=O)NCc3ccccc3C)cc21,102,18,98,102,1,1
Cc1ccc(C(=O)OCn2nnc3ccccc3c2=O)cc1[N+](=O)[O-],106,79*,96,96,-3,-3
CC1CC(C)CN(CCCNC(=O)c2cc3c(s2)-c2ccccc2OC3)C1 (stereo not drawn),106,23,100,142*,25*,0
CC(=O)Nc1nc(NCc2ccccc2Cl)n(-c2ccccc2)n1,107,18,99,111,7,-1
CCOc1ccc(N(CC(=O)NCC2CCCO2)C(=O)CCC(=O)Nc2nccs2)cc1 (stereo not drawn),102,52*,103,102,-1,2
CC12CCC(C[N+](C)(C)C1)C2(C)C (stereo not drawn),111,-23,98,33*,91*,12
Nc1ccc2c(c1)C(=NO)c1ccccc1-2,·,96*,93,·,·,-3
Cc1noc(C)c1CC(=O)Nc1ccc2c(c1)OCO2,·,4,92,·,·,1
COc1ccc(Cl)c(-c2cc(C(=O)Nc3ccccc3)[nH]n2)c1,·,·,100,·,·,·
CCN1C[C@@H]2[C@@H]3C(=O)N(Cc4ccccc4)C(=O)[C@@H]3[C@](CC)(C(=O)OC)N2C1=NCc1ccccc1,·,8,96,·,·,3
SMILES,MEKK3 PB1 HTS,CRFR2-BP antag,ABCB6 inh MLPCN,MEKK2wt PB1 HTS,MEKK2mut PB1 HTS,CRFBP-R2 agonist
Cc1cccc(N2C(=O)c3cccc4c(N)ccc(c34)C2=O)c1,105,-219,102,96,2,268*
COc1ccc(CNCC(O)(c2ccc(F)cc2)c2ccc(F)cc2)cc1OC,103,-6,96,108,5,8
CCCCOc1ccc(C(=O)OCC(=O)Nc2cc(C)c(C)cc2[N+](=O)[O-])cc1,109,-2,111,111,1,1
Cc1cc(C)cc(NC(=O)CSc2nc3nc(C)cc(C)n3n2)c1,·,-4,99,·,·,0
Cc1nn2c(Nc3ccccc3)c3c(nc2c1-c1ccccc1)CCC3,176*,3,100,113,2,0
CN(C)S(=O)(=O)c1ccc2c(c1)/C(=C/c1cc3c([nH]1)CCCC3)C(=O)N2,·,-139,439,·,·,122*
C[C@@H]1CN([C@@H](C)CO)C(=O)CCCn2nncc2CO[C@H]1CN(C)S(=O)(=O)c1ccc(C#N)cc1,·,37,102,·,·,0
CC(Sc1nc2ccccc2s1)C(=O)Nc1ccc2c(c1)OCO2 (stereo not drawn),96,10,104,92,-2,1
COc1cc(C(=O)NC2CC(C)(C)Cc3c2cnn3-c2ccccc2)cc(OC)c1OC (stereo not drawn),105,57*,94,108,4,0
C=CC[C@@H](Cc1ccc(F)cc1)C(=O)OC[C@@H]1CCCN1C(=O)[C@@H](CC=C)CC(=O)N[C@H](CO)Cc1ccccc1,·,1,95,·,·,-1
O=C(Nc1nnc(-c2cccs2)o1)c1cccc(C(F)(F)F)c1,103,24,99,102,7,81*
COc1ccc(NC(=O)C2(C)CCN2C(=O)C(C)C)cc1F (stereo not drawn),·,·,101,·,·,·
Cc1nn2c(N)c(-c3ccccc3)cnc2c1-c1ccc(Cl)cc1,105,54*,97,103,4,1
COc1ccc(/C=c2\s/c(=C/C(=O)c3ccc(C)cc3)[nH]c2=O)c(OC)c1,127,-192,128,103,1,123*
CC(Oc1ccc(Br)cc1)C(=O)O/N=C(\N)c1ccncc1 (stereo not drawn),101,-3,97,99,1,3
COc1ccc(-c2noc(-c3ccccc3C(=O)Nc3cccnc3)n2)cc1OC,105,9,90,103,2,0
CCCCN(C(=O)C1CSC2(C)CCC(=O)N12)c1c(N)n(CC(C)C)c(=O)[nH]c1=O (stereo not drawn),·,-2,97,·,·,10
O=C(CSc1nnc(C2COc3ccccc3O2)o1)NC1CCCCC1 (stereo not drawn),99,54*,100,96,0,-2
Cc1ccc2nc(NC(=O)CN3CCN(c4ccccn4)CC3)sc2c1,103,0,95,105,6,-1
CCCNC(=O)c1ccccc1SCc1c(C)noc1C,104,-19,102,105,5,1
Fc1ccc(-c2cc(C(F)(F)C(F)F)[nH]n2)cc1,94,-86,97,92,-8,78*
